# Experimental data from article PMC7862700, “An all-to-all approach to the identification of sequence-specific readers for epigenetic DNA modifications on cytosine”.
# What was measured:
# Assay in all cases: DAPPL (digital affinity profiling via proximity ligation, sequencing); 10 mM Tris-HCl pH 7.5, 50 mM NaCl, 1 mM DTT, 4% glycerol, room temperature, 30 min; GST-TFs on glutathione beads, 16-mer random dsDNA library, 0.1% formaldehyde crosslink after washing; high values mean tight binding
# FLI1 = target: T1, FLI1 (Homo sapiens, UniProt Q01543 1-452); details: protein: recombinant; tags: N-terminal GST; dsDNA, one strand shown
# T1 sequence: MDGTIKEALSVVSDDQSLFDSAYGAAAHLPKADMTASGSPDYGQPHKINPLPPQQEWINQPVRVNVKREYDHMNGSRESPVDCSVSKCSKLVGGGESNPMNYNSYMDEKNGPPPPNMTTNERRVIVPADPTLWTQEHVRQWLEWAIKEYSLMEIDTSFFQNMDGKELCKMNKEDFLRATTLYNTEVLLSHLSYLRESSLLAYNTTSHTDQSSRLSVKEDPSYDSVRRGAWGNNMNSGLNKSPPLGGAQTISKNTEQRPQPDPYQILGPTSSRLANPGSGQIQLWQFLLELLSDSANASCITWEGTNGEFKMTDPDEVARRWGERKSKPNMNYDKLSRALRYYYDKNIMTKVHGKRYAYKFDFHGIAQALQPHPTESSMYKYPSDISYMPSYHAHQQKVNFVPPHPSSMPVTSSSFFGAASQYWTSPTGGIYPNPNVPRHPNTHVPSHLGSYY
# In short: (§1)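 Yeast served to express human transcription factors as GST fusions, which were then captured on glutathione beads and labelled with DNA barcodes. Pooled with a tag-only sample, they were incubated with 200 nmole of a 16-mer random double-stranded DNA library for 30 min at room temperature in Tris/NaCl/DTT/glycerol buffer, washed, crosslinked with 0.1% formaldehyde, ligated by proximity, amplified by PCR and sequenced. Dividing each hexamer's read frequency for a factor by its frequency for the tag-only sample gives the binding signal.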
# ELK1 = target: T2, ELK1 (Homo sapiens, UniProt P19419 1-428); details: protein: recombinant; tags: N-terminal GST; dsDNA, one strand shown
# T2 sequence: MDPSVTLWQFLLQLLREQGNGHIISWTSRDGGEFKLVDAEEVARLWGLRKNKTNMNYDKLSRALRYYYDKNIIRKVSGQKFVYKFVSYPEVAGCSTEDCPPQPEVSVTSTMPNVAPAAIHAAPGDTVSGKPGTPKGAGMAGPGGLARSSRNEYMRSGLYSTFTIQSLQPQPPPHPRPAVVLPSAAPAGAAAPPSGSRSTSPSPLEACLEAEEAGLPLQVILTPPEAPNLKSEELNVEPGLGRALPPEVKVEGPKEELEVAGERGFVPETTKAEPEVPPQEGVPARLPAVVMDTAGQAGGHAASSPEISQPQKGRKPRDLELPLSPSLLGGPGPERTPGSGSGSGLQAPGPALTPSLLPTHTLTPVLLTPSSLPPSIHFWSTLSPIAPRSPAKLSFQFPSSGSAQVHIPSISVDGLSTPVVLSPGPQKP
# In short: as §1
# GABPA = target: T3, GABPA (Homo sapiens, UniProt Q06546 1-454); details: protein: recombinant; tags: N-terminal GST; dsDNA, one strand shown
# T3 sequence: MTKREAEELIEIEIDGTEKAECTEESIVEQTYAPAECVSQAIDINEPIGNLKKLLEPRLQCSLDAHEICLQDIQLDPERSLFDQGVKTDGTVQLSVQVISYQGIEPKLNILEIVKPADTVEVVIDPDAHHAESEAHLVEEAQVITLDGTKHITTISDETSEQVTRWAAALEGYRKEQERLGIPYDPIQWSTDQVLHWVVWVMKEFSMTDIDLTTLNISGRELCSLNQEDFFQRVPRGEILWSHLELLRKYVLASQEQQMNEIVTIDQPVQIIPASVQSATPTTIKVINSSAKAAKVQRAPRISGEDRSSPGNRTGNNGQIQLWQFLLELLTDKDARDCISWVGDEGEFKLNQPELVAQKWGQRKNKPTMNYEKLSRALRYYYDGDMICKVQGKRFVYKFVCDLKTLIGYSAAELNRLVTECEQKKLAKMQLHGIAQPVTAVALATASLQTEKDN
# In short: as §1
# ERG = target: T4, ERG (Homo sapiens, UniProt P11308 1-479); details: protein: recombinant; tags: N-terminal GST; dsDNA, one strand shown
# T4 sequence: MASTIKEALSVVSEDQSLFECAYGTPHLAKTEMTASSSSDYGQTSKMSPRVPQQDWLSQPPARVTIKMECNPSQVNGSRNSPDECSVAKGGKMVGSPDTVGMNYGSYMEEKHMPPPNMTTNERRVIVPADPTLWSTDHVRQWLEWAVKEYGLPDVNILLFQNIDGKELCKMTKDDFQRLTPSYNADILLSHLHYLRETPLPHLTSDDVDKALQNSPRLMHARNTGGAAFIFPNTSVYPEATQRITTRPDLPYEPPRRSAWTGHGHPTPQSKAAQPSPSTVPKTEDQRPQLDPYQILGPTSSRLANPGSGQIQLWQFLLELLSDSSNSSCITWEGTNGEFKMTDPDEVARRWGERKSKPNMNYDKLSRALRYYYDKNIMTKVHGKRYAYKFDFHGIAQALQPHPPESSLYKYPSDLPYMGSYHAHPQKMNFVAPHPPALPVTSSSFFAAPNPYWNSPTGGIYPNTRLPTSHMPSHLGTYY
# In short: as §1
# ELF1 = ELF1 (Homo sapiens, UniProt P32519 1-619); details: protein: recombinant; tags: N-terminal GST; dsDNA, one strand shown
# In short: as §1
# EHF = target: T5, EHF (Homo sapiens, UniProt Q9NZC4 1-300); details: protein: recombinant; tags: N-terminal GST; dsDNA, one strand shown
# T5 sequence: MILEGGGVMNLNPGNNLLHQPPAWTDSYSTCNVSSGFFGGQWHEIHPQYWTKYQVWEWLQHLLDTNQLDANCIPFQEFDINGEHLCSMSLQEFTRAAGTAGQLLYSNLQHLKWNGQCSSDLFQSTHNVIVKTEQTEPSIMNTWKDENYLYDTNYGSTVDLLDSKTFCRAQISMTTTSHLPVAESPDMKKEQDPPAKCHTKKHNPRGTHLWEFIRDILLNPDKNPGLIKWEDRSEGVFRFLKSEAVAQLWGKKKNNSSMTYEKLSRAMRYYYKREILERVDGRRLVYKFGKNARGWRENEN
# In short: as §1
# SPI1 = SPI1 (Homo sapiens, UniProt P17947 1-270); details: protein: recombinant; tags: N-terminal GST; dsDNA, one strand shown
# In short: as §1
# SPIB = SPIB (Homo sapiens, UniProt Q01892 1-262); details: protein: recombinant; tags: N-terminal GST; dsDNA, one strand shown
# In short: as §1
# ELK3 = target: T6, ELK3 (Homo sapiens, UniProt P41970 1-407); details: protein: recombinant; tags: N-terminal GST; dsDNA, one strand shown
# T6 sequence: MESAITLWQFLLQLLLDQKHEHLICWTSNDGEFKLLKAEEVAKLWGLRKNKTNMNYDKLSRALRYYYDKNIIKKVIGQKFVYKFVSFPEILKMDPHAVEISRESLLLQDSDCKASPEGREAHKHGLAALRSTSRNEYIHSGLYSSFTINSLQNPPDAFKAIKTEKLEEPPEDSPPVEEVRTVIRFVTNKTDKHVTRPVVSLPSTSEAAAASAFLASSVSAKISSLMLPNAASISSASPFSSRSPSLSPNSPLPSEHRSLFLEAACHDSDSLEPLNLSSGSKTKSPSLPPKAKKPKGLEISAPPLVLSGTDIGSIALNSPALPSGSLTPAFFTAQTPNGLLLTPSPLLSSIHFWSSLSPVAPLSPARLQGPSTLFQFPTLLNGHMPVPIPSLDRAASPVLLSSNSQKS
# In short: as §1
# FEV = target: T7, FEV (Homo sapiens, UniProt Q99581 1-238); details: protein: recombinant; tags: N-terminal GST; dsDNA, one strand shown
# T7 sequence: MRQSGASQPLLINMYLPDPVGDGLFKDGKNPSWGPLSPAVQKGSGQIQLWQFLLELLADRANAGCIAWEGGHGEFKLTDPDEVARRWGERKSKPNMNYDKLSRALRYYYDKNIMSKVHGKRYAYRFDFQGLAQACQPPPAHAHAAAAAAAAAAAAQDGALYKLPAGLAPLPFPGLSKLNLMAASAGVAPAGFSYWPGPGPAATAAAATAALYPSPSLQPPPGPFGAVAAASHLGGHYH
# In short: as §1
# ETV5 = ETV5 (Homo sapiens, UniProt P41161 1-510); details: protein: recombinant; tags: N-terminal GST; dsDNA, one strand shown
# In short: as §1
# HSF1 = HSF1 (Homo sapiens, UniProt Q00613 1-529); details: protein: recombinant; tags: N-terminal GST; chain copies: 3; dsDNA, one strand shown
# In short: as §1
# SPIC = target: T8, SPIC (Homo sapiens, UniProt Q8N5J4 1-248); details: protein: recombinant; tags: N-terminal GST; dsDNA, one strand shown
# T8 sequence: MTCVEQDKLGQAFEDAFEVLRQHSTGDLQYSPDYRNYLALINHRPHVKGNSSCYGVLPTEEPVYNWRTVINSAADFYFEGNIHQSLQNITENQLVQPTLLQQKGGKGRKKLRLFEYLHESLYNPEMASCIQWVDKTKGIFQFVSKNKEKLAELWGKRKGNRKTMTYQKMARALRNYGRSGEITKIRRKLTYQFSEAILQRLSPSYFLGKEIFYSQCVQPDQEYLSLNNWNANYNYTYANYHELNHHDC
# In short: as §1
# ELF4 = ELF4 (Homo sapiens, UniProt Q99607 1-663); details: protein: recombinant; tags: N-terminal GST; dsDNA, one strand shown
# In short: as §1
# ELK4 = target: T9, ELK4 (Homo sapiens, UniProt P28324-2 1-405); details: protein: recombinant; tags: N-terminal GST; dsDNA, one strand shown
# T9 sequence: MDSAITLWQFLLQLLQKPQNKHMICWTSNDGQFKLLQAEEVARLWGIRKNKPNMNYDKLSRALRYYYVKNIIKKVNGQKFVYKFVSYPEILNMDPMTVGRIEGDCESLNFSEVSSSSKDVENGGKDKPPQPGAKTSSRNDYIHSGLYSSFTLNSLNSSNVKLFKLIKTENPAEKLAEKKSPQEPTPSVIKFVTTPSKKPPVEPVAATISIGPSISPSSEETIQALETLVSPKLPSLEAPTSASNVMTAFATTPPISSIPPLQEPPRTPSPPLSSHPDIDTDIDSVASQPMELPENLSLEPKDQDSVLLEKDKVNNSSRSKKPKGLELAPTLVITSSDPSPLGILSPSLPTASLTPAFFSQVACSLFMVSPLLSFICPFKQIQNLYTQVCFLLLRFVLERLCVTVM
# In short: as §1
# ETV2 = target: T10, ETV2 (Homo sapiens, UniProt O00321 1-342); details: protein: recombinant; tags: N-terminal GST; dsDNA, one strand shown
# T10 sequence: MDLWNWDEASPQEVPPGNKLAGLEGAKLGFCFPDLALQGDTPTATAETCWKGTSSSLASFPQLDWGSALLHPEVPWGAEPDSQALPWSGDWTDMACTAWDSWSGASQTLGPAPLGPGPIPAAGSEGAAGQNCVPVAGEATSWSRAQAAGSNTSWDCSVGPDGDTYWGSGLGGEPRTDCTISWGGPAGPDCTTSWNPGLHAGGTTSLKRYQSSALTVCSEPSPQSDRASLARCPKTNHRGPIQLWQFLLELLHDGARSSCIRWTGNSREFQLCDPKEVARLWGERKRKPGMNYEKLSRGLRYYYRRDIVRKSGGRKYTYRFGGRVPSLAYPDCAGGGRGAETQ
# In short: as §1
# ELF3 = target: T11, ELF3 (Homo sapiens, UniProt P78545 1-371); details: protein: recombinant; tags: N-terminal GST; dsDNA, one strand shown
# T11 sequence: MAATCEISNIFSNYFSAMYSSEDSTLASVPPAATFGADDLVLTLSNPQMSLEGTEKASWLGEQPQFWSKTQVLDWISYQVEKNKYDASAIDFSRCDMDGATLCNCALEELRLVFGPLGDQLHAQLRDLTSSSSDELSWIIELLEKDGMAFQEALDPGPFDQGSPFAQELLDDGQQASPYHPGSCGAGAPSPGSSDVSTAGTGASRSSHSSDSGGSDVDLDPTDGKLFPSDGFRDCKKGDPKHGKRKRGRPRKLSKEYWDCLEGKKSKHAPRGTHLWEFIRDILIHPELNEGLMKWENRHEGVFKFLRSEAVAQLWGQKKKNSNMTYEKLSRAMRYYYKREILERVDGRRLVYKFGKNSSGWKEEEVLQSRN
# In short: as §1
# CRX = CRX (Homo sapiens, UniProt O43186 1-299); details: protein: recombinant; tags: N-terminal GST; dsDNA, one strand shown
# In short: as §1
# ETV1 = ETV1 (Homo sapiens, UniProt P50549 1-477); details: protein: recombinant; tags: N-terminal GST; dsDNA, one strand shown
# In short: as §1
# Chain of CRX (O43186 whole entry): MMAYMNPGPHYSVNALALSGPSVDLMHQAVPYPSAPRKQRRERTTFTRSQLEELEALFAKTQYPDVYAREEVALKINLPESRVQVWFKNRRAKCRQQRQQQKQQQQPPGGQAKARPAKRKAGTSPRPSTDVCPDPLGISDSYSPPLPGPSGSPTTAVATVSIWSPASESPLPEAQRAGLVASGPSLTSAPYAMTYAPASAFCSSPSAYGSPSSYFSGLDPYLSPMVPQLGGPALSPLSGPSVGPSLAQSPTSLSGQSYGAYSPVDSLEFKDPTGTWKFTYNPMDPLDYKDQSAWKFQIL
# Chain of HSF1 (Q00613 whole entry): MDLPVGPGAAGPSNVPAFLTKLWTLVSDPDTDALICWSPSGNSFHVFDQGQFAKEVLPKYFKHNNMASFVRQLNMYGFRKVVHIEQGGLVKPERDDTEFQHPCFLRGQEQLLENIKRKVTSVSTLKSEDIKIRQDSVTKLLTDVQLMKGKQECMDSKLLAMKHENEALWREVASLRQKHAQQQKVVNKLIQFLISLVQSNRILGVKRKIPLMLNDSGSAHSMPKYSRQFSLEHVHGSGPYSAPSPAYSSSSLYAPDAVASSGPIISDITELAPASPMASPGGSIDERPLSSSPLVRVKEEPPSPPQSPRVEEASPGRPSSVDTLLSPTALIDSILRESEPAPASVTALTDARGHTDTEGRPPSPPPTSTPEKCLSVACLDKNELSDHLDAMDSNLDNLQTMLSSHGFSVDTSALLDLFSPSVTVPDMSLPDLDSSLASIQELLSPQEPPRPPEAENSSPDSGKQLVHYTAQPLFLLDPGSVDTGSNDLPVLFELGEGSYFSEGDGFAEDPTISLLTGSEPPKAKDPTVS
# Chain of ELF1 (P32519 whole entry): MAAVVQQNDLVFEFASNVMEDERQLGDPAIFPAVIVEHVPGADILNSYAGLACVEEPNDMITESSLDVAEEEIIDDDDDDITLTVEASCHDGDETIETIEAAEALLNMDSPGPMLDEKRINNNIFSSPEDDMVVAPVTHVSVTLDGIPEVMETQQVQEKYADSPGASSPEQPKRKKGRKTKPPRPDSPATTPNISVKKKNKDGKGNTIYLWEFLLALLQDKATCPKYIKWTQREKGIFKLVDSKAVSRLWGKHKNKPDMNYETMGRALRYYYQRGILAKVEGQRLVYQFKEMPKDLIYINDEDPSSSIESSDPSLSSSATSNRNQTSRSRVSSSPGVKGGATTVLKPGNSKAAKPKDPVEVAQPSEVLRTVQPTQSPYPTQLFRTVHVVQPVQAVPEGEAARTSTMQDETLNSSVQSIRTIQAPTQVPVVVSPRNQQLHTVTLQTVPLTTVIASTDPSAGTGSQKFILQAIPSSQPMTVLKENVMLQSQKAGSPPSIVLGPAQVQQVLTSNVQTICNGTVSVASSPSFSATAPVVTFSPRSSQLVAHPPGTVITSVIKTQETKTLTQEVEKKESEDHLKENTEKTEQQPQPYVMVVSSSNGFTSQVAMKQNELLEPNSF
# Chain of SPIB (Q01892 whole entry): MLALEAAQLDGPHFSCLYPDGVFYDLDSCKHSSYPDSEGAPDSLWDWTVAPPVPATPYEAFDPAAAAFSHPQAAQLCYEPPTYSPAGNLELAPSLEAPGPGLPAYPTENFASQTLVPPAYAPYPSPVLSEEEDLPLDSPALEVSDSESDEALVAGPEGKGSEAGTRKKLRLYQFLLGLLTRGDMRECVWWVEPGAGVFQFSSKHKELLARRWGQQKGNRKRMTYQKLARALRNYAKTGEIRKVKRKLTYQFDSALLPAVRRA
# Chain of ETV5 (P41161 whole entry): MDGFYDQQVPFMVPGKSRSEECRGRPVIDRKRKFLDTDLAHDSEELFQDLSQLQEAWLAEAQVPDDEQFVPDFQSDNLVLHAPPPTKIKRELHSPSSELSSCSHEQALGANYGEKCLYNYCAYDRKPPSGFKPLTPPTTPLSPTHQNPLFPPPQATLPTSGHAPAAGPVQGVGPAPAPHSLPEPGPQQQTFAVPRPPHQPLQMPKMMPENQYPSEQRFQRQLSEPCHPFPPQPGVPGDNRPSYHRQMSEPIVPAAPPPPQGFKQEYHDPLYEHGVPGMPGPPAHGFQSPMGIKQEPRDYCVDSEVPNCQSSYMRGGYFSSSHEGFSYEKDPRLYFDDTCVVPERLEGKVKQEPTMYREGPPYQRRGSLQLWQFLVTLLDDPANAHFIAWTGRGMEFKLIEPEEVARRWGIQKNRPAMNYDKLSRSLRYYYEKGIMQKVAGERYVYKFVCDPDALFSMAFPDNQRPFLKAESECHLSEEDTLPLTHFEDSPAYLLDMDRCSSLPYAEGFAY
# Chain of ELF4 (Q99607 whole entry): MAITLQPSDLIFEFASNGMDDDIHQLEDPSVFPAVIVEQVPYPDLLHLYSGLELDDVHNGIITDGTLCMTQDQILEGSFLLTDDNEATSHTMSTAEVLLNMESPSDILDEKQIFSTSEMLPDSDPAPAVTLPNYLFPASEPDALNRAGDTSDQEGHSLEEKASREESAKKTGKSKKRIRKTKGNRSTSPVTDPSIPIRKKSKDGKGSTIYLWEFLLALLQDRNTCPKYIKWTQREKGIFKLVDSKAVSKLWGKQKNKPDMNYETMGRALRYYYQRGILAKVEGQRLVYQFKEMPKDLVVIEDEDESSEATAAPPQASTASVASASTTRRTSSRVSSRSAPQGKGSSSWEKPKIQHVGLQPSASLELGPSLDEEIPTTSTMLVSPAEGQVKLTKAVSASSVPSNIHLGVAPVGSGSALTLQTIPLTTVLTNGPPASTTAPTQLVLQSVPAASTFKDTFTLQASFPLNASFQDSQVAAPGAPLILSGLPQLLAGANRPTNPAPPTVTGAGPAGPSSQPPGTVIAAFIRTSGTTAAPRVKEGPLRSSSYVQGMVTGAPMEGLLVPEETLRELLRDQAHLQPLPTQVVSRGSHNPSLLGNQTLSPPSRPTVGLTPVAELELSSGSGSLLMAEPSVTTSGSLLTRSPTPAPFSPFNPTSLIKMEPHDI
# Chain of ETV1 (P50549 whole entry): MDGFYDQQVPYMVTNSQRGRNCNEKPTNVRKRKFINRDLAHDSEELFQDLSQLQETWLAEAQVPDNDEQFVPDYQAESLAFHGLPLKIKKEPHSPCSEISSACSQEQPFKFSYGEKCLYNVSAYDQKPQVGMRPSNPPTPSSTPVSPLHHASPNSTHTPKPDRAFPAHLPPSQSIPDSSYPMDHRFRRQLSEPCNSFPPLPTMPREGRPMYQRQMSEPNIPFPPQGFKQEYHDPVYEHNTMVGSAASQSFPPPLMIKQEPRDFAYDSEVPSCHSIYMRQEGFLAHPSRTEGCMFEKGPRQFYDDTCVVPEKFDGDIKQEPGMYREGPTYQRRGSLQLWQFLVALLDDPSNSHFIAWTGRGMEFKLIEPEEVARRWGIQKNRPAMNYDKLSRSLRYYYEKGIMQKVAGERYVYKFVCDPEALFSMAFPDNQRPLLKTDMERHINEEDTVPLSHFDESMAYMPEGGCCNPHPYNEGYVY
sequence,measurement,setting,value
AAATCA,binding signal,FLI1,"1.12 fold enrichment (6-mer frequency, TF over GST control)"
same,binding signal,ELK1,"1.19 fold enrichment (6-mer frequency, TF over GST control)"
same,binding signal,GABPA,"1.19 fold enrichment (6-mer frequency, TF over GST control)"
same,binding signal,ERG,"1.18 fold enrichment (6-mer frequency, TF over GST control)"
same,binding signal,ELF1,"1.21 fold enrichment (6-mer frequency, TF over GST control)"
same,binding signal,EHF,"1.25 fold enrichment (6-mer frequency, TF over GST control)"
same,binding signal,SPI1,"1.26 fold enrichment (6-mer frequency, TF over GST control)"
same,binding signal,SPIB,"1.2 fold enrichment (6-mer frequency, TF over GST control)"
same,binding signal,ELK3,"1.18 fold enrichment (6-mer frequency, TF over GST control)"
same,binding signal,FEV,"1.2 fold enrichment (6-mer frequency, TF over GST control)"
same,binding signal,ETV5,"1.26 fold enrichment (6-mer frequency, TF over GST control)"
same,binding signal,HSF1,"1.17 fold enrichment (6-mer frequency, TF over GST control)"
same,binding signal,SPIC,"1.18 fold enrichment (6-mer frequency, TF over GST control)"
same,binding signal,ELF4,"1.24 fold enrichment (6-mer frequency, TF over GST control)"
same,binding signal,ELK4,"1.23 fold enrichment (6-mer frequency, TF over GST control)"
same,binding signal,ETV2,"1.39 fold enrichment (6-mer frequency, TF over GST control)"
same,binding signal,ELF3,"1.27 fold enrichment (6-mer frequency, TF over GST control)"
same,binding signal,CRX,"1.33 fold enrichment (6-mer frequency, TF over GST control)"
same,binding signal,ETV1,"1.18 fold enrichment (6-mer frequency, TF over GST control)"
